# Screening results deposited in PubChem BioAssay by National Center for Advancing Translational Sciences (NCATS).
# Rows were chosen to be rich in hits. Some 20% of all compounds tested hit in one or more screens of this group.
# Cycloheximide cs: Cycloheximide Counterscreen for Small Molecule Inhibitors of Shiga Toxin | max response, % | cell reporter, cycloheximide protein synthesis inhibition counterscreen | actives 12% (n = 300,000) | AID 2314, 2010; in the data active = max response mostly above about 13%, no sharp cut-off; inactive = mostly below about 14%; also: read at 38.3 µM for the half of the compounds with a filed dose; 0% is about no effect
# Pf growth 96h: Primary qHTS for delayed death inhibitors of the malarial parasite plastid, 96 hour incubation; P. falciparum luciferase reporter growth, 96 h; Potency, µM (titrated, usually from 28.7 µM), inactives show at the highest dose activity change, negative = inhibition, most hits filed as inhibitors; actives 6.9% (n = 320,000); AID 504834, 2011; also: potency is read from the fitted curve at half-maximal effect; % is scaled to controls: 0 for no effect and ±100 for the full control effect
#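 Plates of compound plus infected erythrocytes (2% hematocrit, 0.05% parasitemia final) incubate 96 hours, 37 C, 5% CO2. Detection reagent added; reduced luminescence from the parasites' luciferase reporter flags inhibition.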
# Pf growth 48h: Primary qHTS for delayed death inhibitors of the malarial parasite plastid, 48 hour incubation; P. falciparum luciferase growth in erythrocytes, 48 h; Potency, µM (highest dose often 28.7 µM), without a hit: at the top dose activity change, negative = inhibition, usual class: inhibitors; actives 5.9% (n = 310,000); AID 504832, 2011; also: potency is read from the fitted curve at half-maximal effect; % is scaled to controls: 0 for no effect and ±100 for the full control effect
#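 In quantitative HTS format, infected erythrocytes bearing luciferase-reporter parasites were treated for a single generation at 37 C. Luminescence after adding detection reagent served as the growth measure.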
# HCMV antiviral: qHTS Assay for inhibitors of the human cytomegalovirus (HCMV) | actives 4.5% (n = 410,000) | HFF cells, HCMV-luciferase reporter, 72 h; hits give low values | activity change, negative = inhibition, % at 57.5 µM | AID 1259415, 2018; in the data active = activity change below about -60%; inconclusive = no clear call, values can overlap the other calls; inactive = above about -39%; also: % is scaled to controls: 0 for no effect and ±100 for the full control effect
#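 Screen run at 2 compound doses on HFFs infected with reporter HCMV, MOI 1 PFU/cell. Luciferase activity from cell lysates at 72 h post infection gave inhibition relative to buffer-only and Salinomycin wells.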
# Shiga toxin inh: A qHTS for Small Molecule Inhibitors of Shiga Toxin; Vero cells, Shiga toxin protein synthesis inhibition reporter; inhibition, % at 38.7 µM; actives 9.2% (n = 290,000); AID 2315, 2010; in the data active = inhibition mostly above about 28%, no sharp cut-off; inactive = mostly below about 43%; also: 0% is about no effect
# * marks the source's active call; other numbers are inactive results; i = inactive; ? = inconclusive; / = not tested or not shown; [ ] = remark or other dose. Unless noted, calls follow the shape of the dose curve; as a rule, active = well fitted inhibition curve with a large enough effect; inconclusive = small, poorly fitted or top-dose-only effect, or another doubt; inactive = no such curve, though single readings can be large or run the other way.
SMILES,Cycloheximide cs,Pf growth 96h,Pf growth 48h,HCMV antiviral,Shiga toxin inh
Cn1c(=NC(=O)c2ccccc2[N+](=O)[O-])sc2cccc(F)c21,63*,236%,151%,72,162*
CC(C)(C)NC(=O)Nc1ccc2nccnc2c1,29*,80%,-21%,118,88*
CCOC(=O)c1[nH]c2ccccc2c1NC(=O)c1ccc(OC)c(OC)c1,/,/,/,53,/
COc1ccc2cc(C(=O)N3CCCC(Nc4ccc(F)cc4)C3)n(C)c2c1 (centres undefined),-4,5.9µM*,-4%,-19,-18
COc1ccc(NS(=O)(=O)c2ccc(C)c(C(=O)OC(C)C(=O)N3CCOCC3)c2)cc1 (centres undefined),/,6%,?,-18,/
CCCc1c(-c2cccc(F)c2)ncn1CCc1ccccc1OC,/,/,/,-74*,/
CCN(CC)C(=O)COc1ccc(-c2ccccc2)cc1,31*,17%,/,91,52
Cc1ccc(N=C(NO)c2cnccc2C(F)(F)F)c(C)c1,-4,17%,25%[0.00184 µM],-19,-3
COc1ccc2c([N+](=O)[O-])c(Cl)[nH]c2c1,2,-17%,10%,31,-19
Cc1noc(NS(=O)(=O)c2ccc(NS(=O)(=O)c3ccc(Cl)cc3)cc2)c1C,/,/,/,-16,/
Cc1cc(Nc2ccc(Cl)cc2)n2cnnc2n1,/,/,/,3,/
C[C@H](NC(=O)C[C@@H]1CC[C@H]2[C@@H](COC[C@H](O)CN2Cc2ccc(C(F)(F)F)cc2)O1)c1ccccc1,/,/,/,-19,/
O=C1CCC(/C=C/c2ccccc2)=NN1,17*,24%,17%,14,17
CCC(=O)Nc1ccc(NC(=O)c2cccc3ccccc23)cc1,-4,8%,1%,-20,/
CN1CCN(CC(O)(c2ccc(Cl)cc2)c2ccc(Cl)cc2)CC1,-10,15µM*,9.3µM*,?,-17
CC(=O)Nc1nonc1NC(=O)CSc1nc2ccccc2o1,5,13%,?,-7,-2
CCOC(=O)c1[nH]ncc1CN1CCCC(C(=O)c2ccc(SC)cc2)C1 (centres undefined),3,?,?,?,-5
c1ccc(CSc2snnc2-c2ccccc2)cc1,44*,0%,-1%,0,42*
Cc1ccc(NC(=O)O/N=C/c2c(C)nn(C(C)(C)C)c2C)cc1Cl,-1,305%,?,-86*,-19
COCCn1c(-c2cc(OC)c(OC)c(OC)c2)nc2oc3ccccc3c(=O)c2c1=O,-3,/,-27%,-65*,10
O=C(O)c1ccc(N=Cc2c(O)[nH]c(=O)[nH]c2=O)cc1,1,25%,17%,-76*,14
CN(C)Cc1c(C(=O)N/N=C/c2cccc(OCc3c(F)cccc3Cl)c2)nnn1-c1nonc1N,6,?,10%,-86*,-8
COc1ccccc1NC(=O)c1c(C)cc(C)nc1SCC(=O)Nc1cccc(C)c1,/,/,/,-9,/
COc1ccc(CNCCc2c(C)[nH]c3ccc(OC(F)(F)F)cc23)c(OC)c1,-5,?,5.2µM*,-66*,-20
Cc1cc(NC(=O)CSc2nc3ccccc3[nH]2)n(-c2ccccc2)n1,-2,4.7µM*,1.9µM*,47,17
SMILES,Cycloheximide cs,Pf growth 96h,Pf growth 48h,HCMV antiviral,Shiga toxin inh
O=C(CCC1CCCN(C(=O)c2cncs2)C1)NCc1ccc(F)c(F)c1 (centres undefined),21,8.3µM*,46%,10,-9
C/C(=N\NC(=O)c1ccc(-c2ccccc2)cc1)c1cccc(N)c1,10,1%,1%,12,21
Cc1[nH]c2ccccc2c1C(=O)CSc1ncn[nH]1,-2,14%,12%,-22,9
COc1cc(C2c3cc4c(cc3OC(N3CCCCC3)C2C)OCO4)cc(OC)c1O (centres undefined),/,/,/,-5,/
CCCN(CCC)[C@@H]1CCc2cccc(O)c2C1,-4,4.1µM*,5.2µM*,-2,-6
CN(C)c1ccc(/C=N/NC(=O)c2cc(=O)[nH]c3ccccc23)cc1,-3,27%,0%,-12,-13
Cc1ccc(S(=O)(=O)N/N=C\c2cc([N+](=O)[O-])ccc2Cl)cc1,2,23%,21%,-90*,-9
O=C(c1ccco1)N1CCN(Cc2cc(=O)c(OCc3ccc([N+](=O)[O-])cc3)co2)CC1,/,?,?,-28,/
Cc1ccc([N+](=O)[O-])cc1NC(=O)CCSc1ccc(Cl)cc1,-3,9.3µM*,18%,14,-6
O=S(=O)(c1ccccc1)c1nc(-c2cccs2)oc1SCc1ccccc1F,/,/,/,-9,/
CCCN1CCN(CCCNC(=O)c2cc3c(=O)[nH]c4ccc(C)cc4c3s2)CC1,-1,?,?,-101*,-6
COc1ccc(NC(=O)c2cccc(S(=O)(=O)N3CCN(C)CC3)c2)c(OC)c1,1,?,?,-23,-6
COc1ccccc1N1CC(C(=O)Nc2cc(C(F)(F)F)ccc2N2CCCC2)CC1=O (centres undefined),/,-5%,?,14,/
O=C(O)CCCCNCc1ccccc1,-4,22%,/,-12,-1
Cc1c(Cl)cccc1NC(=O)Cn1nnc2sc3c(c2c1=O)CCCC3,/,/,/,-4,/
COC(=O)C1=C(c2cccc(OC)c2OC)C[C@@H]2CC[C@H]1N2C(=O)NCCO,/,/,/,-3,/
CS[C@@H]1SC[C@H]2C(=O)N(C)C(C(C)C)C(=O)OC[C@@H](NC(=O)c3cnc4ccccc4n3)C(=O)N[C@@H](C)C(=O)N(C)[C@H]1C(=O)N(C)C(C(C)C)C(=O)OC[C@@H](NC(=O)c1cnc3ccccc3n1)C(=O)N[C@@H](C)C(=O)N2C (some centres undefined),-11,/,/,/,-3
COc1ccccc1CNC(=O)[C@H](Cc1c[nH]c2ccccc12)NC(=O)[C@@H]1Cc2ccccc2CN1,-1,10µM*,?,/,2
CN=C(C)c1c(O)c2ccccc2oc1=O,18*,26%,/,4,20
COc1ccc(CCNc2oc(COc3ccc(Br)cc3)nc2C#N)cc1OC,-6,?,/,-14,-4
COc1ccc(S(=O)(=O)N2CCC(C(=O)Nc3ccccc3N3CCCC3)CC2)cc1OC,-3,12µM*,?,1,-18
